From PubChem BioAssay (NCATS)
Records with an inconclusive call do not appear. Where a call stands in place of a potency, no number is given. The source made the active and inactive calls. Calls follow the shape of the dose curve; as a rule, active = well fitted inhibition curve with a large enough effect; inconclusive = small, poorly fitted or top-dose-only effect; inactive = flat fitted curve, though single readings scatter.

Molecular target: Calcium and integrin-binding protein 1 (Homo sapiens) (UniProt Q99828)
Test: Primary qHTS for Identification of Calcium Integrin Binding Protein 1 (CIB1) Competitor (AID 1508620);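 also: GST tagged CIB1 binding a fluorescein labelled alphaIIb integrin peptide tracer; top concentration of the series differs between compounds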
Details: CIB1-GST / FITC-alphaIIb peptide fluorescence polarization; series mostly up to 57.7 µM
In short: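 Fluorescence polarization competition: CIB1-GST (1 uM final) preincubated with compound 15 min at room temperature, then FITC-labeled alphaIIb peptide (100 nM final) added for another 15 min. Polarization read at Ex 480/Em 540.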

Chain of Calcium and integrin-binding protein 1 (Homo sapiens) (Q99828 whole entry, looked up): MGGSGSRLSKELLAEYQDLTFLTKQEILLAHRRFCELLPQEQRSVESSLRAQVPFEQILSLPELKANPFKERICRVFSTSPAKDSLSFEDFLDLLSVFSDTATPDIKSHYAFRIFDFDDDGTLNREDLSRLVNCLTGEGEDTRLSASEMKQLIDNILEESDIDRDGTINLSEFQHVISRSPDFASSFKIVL

Structure (SMILES)	Potency
CCCn1cnc2c(NCc3ccccc3)nc(N[C@H](CC)CO)nc21	inactive
CC(/C=C/[C@]1(O)[C@@]2(C)CO[C@@]1(C)C[C@@H](O)C2)=C\C(=O)O[C@@H]1O[C@H](CO)[C@@H](O)[C@H](O)[C@H]1O	inactive
COc1ccc2c(c1)OC[C@]1(O)c3cc4c(cc3O[C@H]21)OCO4	inactive
CC/C=C\C[C@H]1C(=O)C=C[C@@H]1CCCCCCCC(=O)O	inactive
CC(=O)OC[C@@]12[C@H](O)C[C@@H](C)[C@]3(C[C@@H](c4ccoc4)OC3=O)[C@H]1C[C@H](O)C[C@]21CO1	inactive
O=C(O[C@@H]1O[C@H](CO)[C@@H](O)[C@H](O)[C@H]1O)c1c(O)cc(O)cc1/C=C/c1ccccc1	inactive
CC1(C(=O)O)CCCC2(C)C1CCC13CC(CCC21)C1(CO)OC31 (stereo not drawn)	inactive
CC1(C)CC2C(C1)C1(C)CCC13OC3(CO)C2O (stereo not drawn)	inactive
C=CC(C)(C)C12CC3C(=O)NC(Cc4cnc[nH]4)C(=O)N3C1Nc1ccccc12 (stereo not drawn)	inactive
C=C1[C@H]2CC[C@]3(O)[C@@](CC[C@@H]4[C@](C)(C(=O)O)CCC[C@]43C)(C2)[C@H]1OC(=O)/C(C)=C\C	inactive
C=CC(C)(C)C1(CC2NC(=O)C3CCCN3C2=O)C(=O)Nc2cc3c(cc21)C=CC(C)(C)O3 (stereo not drawn)	inactive
CC(C)(O)C1=CCC23COC(C2)C(O)(C(=O)O)CCC13 (stereo not drawn)	inactive
COc1ccc(/C=C/C(=O)O[C@@H]2[C@@H](OC(C)=O)[C@@H](OC(C)=O)[C@H](O[C@H]3[C@@H]4C=CO[C@@H](O[C@@H]5O[C@H](CO)[C@@H](O)[C@H](O)[C@H]5O)[C@@H]4[C@@]4(CO)O[C@@H]34)O[C@H]2C)cc1O	inactive
